The values that follow come from PubChem BioAssay (NCATS).

Inconclusive results are not listed. Entries that show only a call come without a potency. The source made the active and inactive calls. Calls follow the shape of the dose curve; as a rule, active = well fitted inhibition curve with a large enough effect; inconclusive = small, poorly fitted or top-dose-only effect; inactive = no such curve, though single readings can be large or run the other way. Where a SMILES comes first, the peptide text is derived from it. The star is where a group is joined. Cbz = O=C(OCc1ccccc1)*

In the experiment the target is Retinaldehyde dehydrogenase 3 (Homo sapiens) (UniProt P47895). The experiment can be described thus: qHTS for Inhibitors of the Aldehyde Dehydrogenase Family (ALDH1A3) Validation screen (AID 2061312). Also: nearly all actives have a fitted effect of over 45% in size. The following applies: ALDH1A3 enzyme inhibition qHTS validation, fluorescence; series mostly up to 84.7 µM. In general terms: Quantitative high-throughput screening tests each substance at several concentrations.
For `NC1C=CC=C(C(=O)O)C1` (stereo not given), the Potency result is “inactive”.

Turning to `Fc1ccc(CN(C2=NCCN2)c2c(Cl)cccc2Cl)cc1`, the Potency result was “inactive”.

Consider `CNCC[C@H](Oc1ccc(C(F)(F)F)cc1)c1ccccc1`, for which the Potency result is “inactive”.

`Cc1cccc(C)c1OCC(C)N` (stereo not given): the Potency result was “inactive”.

`CC1CCN(CC[C@H]2CCCN2S(=O)(=O)c2cccc(O)c2)CC1`: the Potency entry was “inactive”.

Consider `NC(=O)C(=O)O`, for which the Potency entry is “inactive”.

With `O=c1[nH]c2cc([N+](=O)[O-])c([N+](=O)[O-])cc2[nH]c1=O`, the Potency entry was “inactive”.

`Nn1nnc2ccccc21`: the Potency result is “inactive”.

Regarding `CCCCCCCCCCCCCCSCC(=O)O`, the Potency result was “inactive”.

For the compound `Cc1nc(N=Nc2ccc(C(=O)O)cc2)c(COP(=O)(O)O)c(C=O)c1O`, the Potency entry is “inactive”.

On to `CN1CCc2cc(Cl)c(O)cc2[C@@H](c2ccccc2)C1`, for which the Potency entry is “inactive”.

For `C[C@@H](CN1CCC(Cc2ccccc2)CC1)[C@@H](O)c1ccc(O)cc1`, the Potency result is “inactive”.

Take `CN/C(=C\[N+](=O)[O-])NCCSCc1ccc(CN(C)C)o1`: the Potency result was “inactive”.

For the compound `Nc1ncnc2c1nc(Sc1ccc(Cl)cc1)n2[C@H]1OC2COP(=O)(O)O[C@@H]2C1O` (stereo not given in full), the Potency result is “inactive”.

In the case of `CN1CCCC1CCOC(C)(c1ccccc1)c1ccc(Cl)cc1` (stereo not given), the Potency result is “inactive”.

As for `CN(C)C(N)=NCCC[C@H](N)C(=O)O`, the Potency entry was “inactive”.

For `O=C(O)c1cc2cc(Cc3cccnc3)ccc2o1`, the Potency result was “inactive”.

Take `COc1ccc2c(c1)c(CC(=O)O)c(C)n2C(=O)c1ccccc1`: the Potency entry is “inactive”.

On to `Fc1cccc(/C=N/N=C/c2cccc(F)c2)c1`, for which the Potency entry was “inactive”.

For `NC/C=C/C(=O)O`, the Potency entry was “inactive”.

For the compound `O=c1[nH]c2cc(C(F)(F)F)ccc2n1-c1cc(C(F)(F)F)ccc1O`, the Potency entry is “inactive”.

As to `CC(C)(C)[C@]1(O)CCN2C[C@H]3c4ccccc4CCc4cccc(c43)[C@@H]2C1`, the Potency entry was “inactive”.

For the compound `CNc1ncnc2c1ncn2[C@@H]1O[C@H](CO)[C@@H](O)[C@H]1O`, the Potency result was “inactive”.

On to `O[Si](CCCN1CCCCC1)(c1ccc(F)cc1)C1CCCCC1` (stereo not given), for which the Potency entry was “inactive”.

`CC(CCc1ccc(O)cc1)NCCc1ccc(O)c(O)c1` (stereo not given): the Potency result is “inactive”.

Take `Nc1ccc(N2C(=O)c3ccccc3C2=O)c(Cl)c1`: the Potency entry was “inactive”.

In the case of `CC(C)[C@H](NC(=O)OCc1ccccc1)C(=O)N[C@H](C=O)Cc1ccccc1` (Cbz-Val-Phe-aldehyde), the Potency entry was “inactive”.

Consider `CCN(CC)CC(=O)Nc1c(C)cccc1C`, for which the Potency result is “inactive”.

Consider `CSC(=N)N`, for which the Potency entry was “inactive”.

With `CC(C)C(=O)c1c(C(C)C)nn2ccccc12`, the Potency result is “inactive”.

For `CC1=C(C(=O)O)N2C(=O)[C@@H](NC(=O)C(N)c3ccccc3)[C@H]2SC1` (stereo not given in full), the Potency entry is “inactive”.

Take `Cc1cc(NC2CCCCC2)nc(-n2nc(C)cc2C)n1`: the Potency entry was “inactive”.

For the compound `CC[C@@H](C)[C@H]1O[C@]2(CC[C@H]1C)C[C@@H]1C[C@@H](CC=C(C)[C@@H](O[C@H]3C[C@H](OC)[C@@H](O[C@H]4C[C@H](OC)[C@@H](O)[C@H](C)O4)[C@H](C)O3)[C@@H](C)C=CC=C3CO[C@@H]4[C@H](O)C(C)=C[C@@H](C(=O)O1)[C@]34O)O2`, the Potency entry is “inactive”.

`CC(=O)Nc1nnc(S(N)(=O)=O)s1`: the Potency entry is “inactive”.

`CC(=O)N[C@@H](Cc1c[nH]c2ccccc12)C(=O)OCc1cc(C(F)(F)F)cc(C(F)(F)F)c1`: the Potency result is “inactive”.

Consider `CCCCC[C@H](CC(=O)NO)C(=O)N[C@H](C(=O)N1CCC[C@H]1CO)C(C)C`, for which the Potency entry is “inactive”.

On to `CC1(C)CCC(NC(=O)[C@@H](N)CCC(=O)O)CC1`, for which the Potency entry was “inactive”.

Consider `Cn1cc(C(=O)OCC2CCN(CCNS(C)(=O)=O)CC2)c2ccccc21`, for which the Potency result is “inactive”.

As to `Nc1c2c(nc3ccccc13)CCCC2O` (stereo not given), the Potency entry was “inactive”.

Consider `Cn1cnc2c(NCc3ccccc3)nc(NCCO)nc21`, for which the Potency entry is “inactive”.
